# Assays:
# Experiment in all cases: pooled miR-30 sensor sort-seq; sequence = guide strand
# Settings in all cases: shRNA
# [1] = molecular target: EPC2
# [2] = molecular target: EPDR1
# [3] = molecular target: EPB41
# [4] = molecular target: EPHX1
# [5] = molecular target: ESPNL
# [6] = molecular target: ERMAP
# [7] = molecular target: ESR2
# [8] = molecular target: ERICH1
# [9] = molecular target: ETFB
# [10] = molecular target: FAM162A
# [11] = molecular target: FAM178A
# [12] = molecular target: FAM22F
# [13] = molecular target: FAM73A
# [14] = molecular target: FAN1
# [15] = molecular target: FBXL3
# [16] = molecular target: FCF1
# [17] = molecular target: FGF23
# [18] = molecular target: FIZ1
# [19] = molecular target: FKTN
# [20] = molecular target: FKBPL
# [21] = molecular target: FKBP10
# Note: reference of the scale not given here.
sequence,measurement,setting,value
TAGTTTTACATTCTTGAACTTT,sensor-assay potency score (higher = more potent),[1],-0.105
TTGAGGTACATTCTTCACTATC,sensor-assay potency score (higher = more potent),[1],-1.27
TTAATTTCCATCTTTCTGTTAA,sensor-assay potency score (higher = more potent),[1],-0.679
TTAAGTGCAATAATTCTCGTTT,sensor-assay potency score (higher = more potent),[1],0.497
TAGGATTCTCTAAACTGCCTTG,sensor-assay potency score (higher = more potent),[2],-0.223
TTCTTGAAGTGTTACAAGCTGA,sensor-assay potency score (higher = more potent),[1],-0.486
TATTCAAATAATCTCTTGCAGG,sensor-assay potency score (higher = more potent),[2],-0.781
TAGAATAATCTTGAAAGTCTGA,sensor-assay potency score (higher = more potent),[3],0.113
TTGACTCTTGTCTAAATCCTCC,sensor-assay potency score (higher = more potent),[3],-0.522
TTTGATCTCCTCTTGACTCTTG,sensor-assay potency score (higher = more potent),[3],0.604
TAGCTTGCCTGGTCTGAGCTTG,sensor-assay potency score (higher = more potent),[3],-0.0306
TTTTTCAGCTCACTGATGCTGG,sensor-assay potency score (higher = more potent),[3],0.147
TATAACTCTTTTTCTGATCTAC,sensor-assay potency score (higher = more potent),[1],0.207
TTGGTCAGCAGGTCGTCCAGGG,sensor-assay potency score (higher = more potent),[4],-0.558
TTTTACATCTTCTTGAGTGTCC,sensor-assay potency score (higher = more potent),[5],0.799
TTGTAGAAAGAGATGACTCCTG,sensor-assay potency score (higher = more potent),[6],0.279
TCAGACATCGGTAAGACCCTTG,sensor-assay potency score (higher = more potent),[6],0.421
TAGTTCTGAACAAATGACTAGA,sensor-assay potency score (higher = more potent),[6],-0.0154
TTCAGCAGCAGGGACAGGCTGC,sensor-assay potency score (higher = more potent),[5],-0.751
TTTTGCTCTTCTTTGCTTCCAG,sensor-assay potency score (higher = more potent),[6],0.153
TAAAAAAGGCCTTACATCCTTC,sensor-assay potency score (higher = more potent),[7],-0.442
TTTCTTGACAGCTTTATGGAGT,sensor-assay potency score (higher = more potent),[6],0.273
TTACACATCTTTGGTCCTCAGA,sensor-assay potency score (higher = more potent),[6],-0.674
TTTATTTTTGCTTATTGTGGTG,sensor-assay potency score (higher = more potent),[8],-0.386
TAGCAAACACATGTTCAGCTTC,sensor-assay potency score (higher = more potent),[5],0.322
TCCAAGTTAGTGACATTGCTGG,sensor-assay potency score (higher = more potent),[7],0.101
AATTGTATCATCTTCCTCGCTG,sensor-assay potency score (higher = more potent),[8],0.524
TTTGCTCTTCTTTGCTTCCAGA,sensor-assay potency score (higher = more potent),[6],-0.875
TGAGTCTGTGAGTACCTCCAGG,sensor-assay potency score (higher = more potent),[5],-0.966
TATTGCAGTACAATGGTCTTGT,sensor-assay potency score (higher = more potent),[6],0.896
ATCATTAACACCTCCATCCAAC,sensor-assay potency score (higher = more potent),[7],-1.05
TATTGTGGTGCCATCTGTGTGC,sensor-assay potency score (higher = more potent),[8],0.019
TTATCGATTGTACACTGATTTG,sensor-assay potency score (higher = more potent),[7],-1.64
TCGGTGAATGTGACCAGCCAGA,sensor-assay potency score (higher = more potent),[5],-1.22
TCTCTCACTAGCACCGTCCTCC,sensor-assay potency score (higher = more potent),[6],0.0369
TGCCACAACAGAACAGTCCCGC,sensor-assay potency score (higher = more potent),[5],0.291
TTTTTTGTTAAAGAGGAGCTGT,sensor-assay potency score (higher = more potent),[8],0.195
TAGCTGGACAAATATAATCATT,sensor-assay potency score (higher = more potent),[7],-1.44
TAGTAAAGAAGAGTTCACCTTG,sensor-assay potency score (higher = more potent),[6],0.291
TTTCATTGGTAATTGTATCATC,sensor-assay potency score (higher = more potent),[8],-0.447
TCCTCTTCTTCCATCCTCCAGG,sensor-assay potency score (higher = more potent),[5],-1.74
TTACAGGTAAGGTGTGTTCTAG,sensor-assay potency score (higher = more potent),[7],-0.694
TTTACTCAGATTTCCAACTTGG,sensor-assay potency score (higher = more potent),[6],0.208
TTACATCTTCTTGAGTGTCCGT,sensor-assay potency score (higher = more potent),[5],0.428
TTATTTAGCAAACACATGTTCA,sensor-assay potency score (higher = more potent),[5],-0.54
TACATCTTCTTGAGTGTCCGTC,sensor-assay potency score (higher = more potent),[5],0.148
AAATATAATCATTATGTCCTTG,sensor-assay potency score (higher = more potent),[7],-0.156
TGCACCAAGAACTTGACGCAGT,sensor-assay potency score (higher = more potent),[5],-1.02
TTATTTTTGCTTATTGTGGTGC,sensor-assay potency score (higher = more potent),[8],0.19
TTCCTTTTCAGTGTCTCTCTGT,sensor-assay potency score (higher = more potent),[7],0.263
TTCATTGCTGCTGTCCTCGGGC,sensor-assay potency score (higher = more potent),[8],0.0342
TTCTTTGATTTATGCTTCCTAA,sensor-assay potency score (higher = more potent),[8],-1.05
TTCAACTTCAGTTCACTCCGGA,sensor-assay potency score (higher = more potent),[6],0.912
TTTATTTAGCAAACACATGTTC,sensor-assay potency score (higher = more potent),[5],-0.167
TTCTTGGCTTTCATGATGTTGG,sensor-assay potency score (higher = more potent),[9],-0.962
TTCTTCTTGGCTTTCATGATGT,sensor-assay potency score (higher = more potent),[9],-0.521
ATAACCTAAAACAGCTTCCTGC,sensor-assay potency score (higher = more potent),[10],-0.549
TCATCTTCCTTTTTGAAGCGAC,sensor-assay potency score (higher = more potent),[10],-0.679
TTTTTCTTGAGAGATGTCCATT,sensor-assay potency score (higher = more potent),[11],-1.17
TTTAATTGCAGACTTTTCCTGA,sensor-assay potency score (higher = more potent),[11],0.605
TCTCTCGCTGCTTCTTGGCCAG,sensor-assay potency score (higher = more potent),[12],-0.748
TGACAGGAGACTCTCCAGGGAG,sensor-assay potency score (higher = more potent),[12],-0.895
TAGCATAGTTACAAACTTGAGA,sensor-assay potency score (higher = more potent),[13],-0.258
TATCTTTATCAATATCATCAGC,sensor-assay potency score (higher = more potent),[13],-1.22
TTGACCAACAGGACTGTTGAAA,sensor-assay potency score (higher = more potent),[14],-0.462
TTGCACACACTACTAGTTCAAC,sensor-assay potency score (higher = more potent),[15],-1.05
TTCCTTGCTGCTGTCCACCTTG,sensor-assay potency score (higher = more potent),[15],-0.442
TTATATTGGAAAAATAAGCAGG,sensor-assay potency score (higher = more potent),[16],-0.37
AATGTTGCCTCTGAAATCCATG,sensor-assay potency score (higher = more potent),[17],-1.53
TTTCTCACCAGTGTGGACGACC,sensor-assay potency score (higher = more potent),[18],-0.391
TGGTTGGCTAGGTTGAAGCTGT,sensor-assay potency score (higher = more potent),[18],-0.915
TAGAGTGTGGTACTTCTTCTAC,sensor-assay potency score (higher = more potent),[19],-0.462
TAGTTAGCTCTGTCCAGCCCTC,sensor-assay potency score (higher = more potent),[20],-1.24
TTAACTGCACGCCACTGTGTGC,sensor-assay potency score (higher = more potent),[19],-1.27
TTCCTTGTTCCACACATCCAGC,sensor-assay potency score (higher = more potent),[21],-1.14
AACAGCTTCTCGCACTCGGAGC,sensor-assay potency score (higher = more potent),[18],-1.76
TATGGTTTTCTCAGGGTCCTGC,sensor-assay potency score (higher = more potent),[21],0.0683
TAGCTGGTGTCGAAGAAGGTGC,sensor-assay potency score (higher = more potent),[21],-0.841
TAGCTGGACAGCGTCCTTCGGG,sensor-assay potency score (higher = more potent),[21],-1.26
TTGAAGGGCTTCACGTCGGTGT,sensor-assay potency score (higher = more potent),[18],0.144
TGACACATGGACTCCAAGCATT,sensor-assay potency score (higher = more potent),[20],-1.29
TTCGGTAGGAGGGTCTCGGGGC,sensor-assay potency score (higher = more potent),[20],-0.399
ATAGCTTGAATCAAACTTCTTG,sensor-assay potency score (higher = more potent),[21],0.371
TTGAGGTAGCACTCGTGGCGGA,sensor-assay potency score (higher = more potent),[18],-0.466
